Assay results reported in PubChem BioAssay AID1159580 (chemical genetic matrix, 2015).
Several values for one entry are separate records, joined by “and”; a condition that tells them apart may be missing. Equal entries are not always repeated. Screen size: about 5,500 compounds; about 2,000 (36%) were called active. Inconclusive results (about 18%) are left out. Cut-off read from the data, not from the text of the source: active = normalized growth mostly below about 0.91 (no sharp cut-off); inconclusive = no clear call, values can overlap the other calls; inactive = mostly above about 0.92. The list shows a part of the results.

Assay: chemical genetic growth profiling, strain panel (AID 1159580);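 note: tested at 20 µM; growth read once vehicle control cultures reached saturation at 30 °C; 1 = growth at the plate median or of vehicle wells; lower values mean less growth of the strain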
Settings: growth OD

Measured: normalized growth

O=C(O)CCCc1ccc(N(CCCl)CCCl)cc1
active: S. cerevisiae deletion strains, locus YLR113W, strain HOG1, stronger effect = lower value 0.838 | S. cerevisiae deletion strains, locus YNL248C, strain rpa49, stronger effect = lower value 0.882 | S. cerevisiae deletion strains, locus YNL250W, strain rad50, stronger effect = lower value 0.819 | S. cerevisiae deletion strains, locus YNL298W, strain CLA4, stronger effect = lower value 0.896 | S. cerevisiae deletion strains, locus YOR231W, strain MKK1, stronger effect = lower value 0.84
inactive: S. cerevisiae deletion strains, locus YKL009W, strain mrt4, stronger effect = lower value 0.92 | S. cerevisiae deletion strains, locus YKL068W, stronger effect = lower value 0.973 | S. cerevisiae deletion strains, locus YKL085W, strain MDH1 (second series), stronger effect = lower value 0.942 | S. cerevisiae deletion strains, locus YKL085W, strain MDH1, stronger effect = lower value 0.942 | S. cerevisiae deletion strains, locus YKL160W, strain elf1, stronger effect = lower value 0.927 | S. cerevisiae deletion strains, locus YKR001C, strain vps1, stronger effect = lower value 0.985 | S. cerevisiae deletion strains, locus YKR026C, strain gcn3, stronger effect = lower value 0.971 | S. cerevisiae deletion strains, locus YKR091W, strain srl3, stronger effect = lower value 0.962 | S. cerevisiae deletion strains, locus YLL001W, strain dnm1, stronger effect = lower value 1.01 | S. cerevisiae deletion strains, locus YLL026W, stronger effect = lower value 0.984 | S. cerevisiae deletion strains, locus YLL041C, strain sdh2, stronger effect = lower value 0.963 | S. cerevisiae deletion strains, locus YLR027C, strain aat2, stronger effect = lower value 0.949 | S. cerevisiae deletion strains, locus YLR039C, strain RIC1, stronger effect = lower value 0.974 | S. cerevisiae deletion strains, locus YLR058C, strain SHM2, stronger effect = lower value 0.977 | S. cerevisiae deletion strains, locus YLR102C, strain apc9, stronger effect = lower value 0.987 | S. cerevisiae deletion strains, locus YLR221C, strain rsa3, stronger effect = lower value 1.03 | S. cerevisiae deletion strains, locus YLR258W, strain gsy2, stronger effect = lower value 0.96 | S. cerevisiae deletion strains, locus YLR262C, strain YPT6 (second series), stronger effect = lower value 0.987 | S. cerevisiae deletion strains, locus YLR262C, strain YPT6, stronger effect = lower value 0.915 | S. cerevisiae deletion strains, locus YLR268W, strain sec22, stronger effect = lower value 0.981 | S. cerevisiae deletion strains, locus YLR320W, strain mms22, stronger effect = lower value 0.993 | S. cerevisiae deletion strains, locus YLR330W, strain CHS5, stronger effect = lower value 0.985 | S. cerevisiae deletion strains, locus YLR342W, strain FKS1 (second series), stronger effect = lower value 0.96 | S. cerevisiae deletion strains, locus YLR342W, strain FKS1, stronger effect = lower value 0.99 | S. cerevisiae deletion strains, locus YLR357W, strain rsc2, stronger effect = lower value 0.948 | S. cerevisiae deletion strains, locus YLR370C, strain arc18, stronger effect = lower value 0.959 | S. cerevisiae deletion strains, locus YLR371W, strain rom2, stronger effect = lower value 0.992 | S. cerevisiae deletion strains, locus YLR384C, strain iki3, stronger effect = lower value 0.979 | S. cerevisiae deletion strains, locus YLR418C, strain cdc73, stronger effect = lower value 1.03 | S. cerevisiae deletion strains, locus YML016C, strain PPZ1, stronger effect = lower value 0.984 | S. cerevisiae deletion strains, locus YML032C, strain rad52, stronger effect = lower value 0.944 | S. cerevisiae deletion strains, locus YML120C, strain ndi1, stronger effect = lower value 0.987 | S. cerevisiae deletion strains, locus YML124C, strain tub3, stronger effect = lower value 0.989 | S. cerevisiae deletion strains, locus YMR058W, strain fet3, stronger effect = lower value 0.979 | S. cerevisiae deletion strains, locus YMR078C, strain ctf18, stronger effect = lower value 0.972 | S. cerevisiae deletion strains, locus YMR125W, strain sto1, stronger effect = lower value 0.945 | S. cerevisiae deletion strains, locus YMR129W, stronger effect = lower value 0.969 | S. cerevisiae deletion strains, locus YMR205C, strain PFK2, stronger effect = lower value 0.992 | S. cerevisiae deletion strains, locus YMR223W, strain ubp8, stronger effect = lower value 1.01 | S. cerevisiae deletion strains, locus YMR231W, strain pep5, stronger effect = lower value 0.981 | S. cerevisiae deletion strains, locus YMR307W, strain GAS1, stronger effect = lower value 0.922 and 0.985 | S. cerevisiae deletion strains, locus YNL067W, strain RPL9B, stronger effect = lower value 1.02 | S. cerevisiae deletion strains, locus YNL071W, strain lat1, stronger effect = lower value 0.964 | S. cerevisiae deletion strains, locus YNL153C, strain GIM3, stronger effect = lower value 1.01 | S. cerevisiae deletion strains, locus YNL175C, strain NOP13, stronger effect = lower value 1.04 | S. cerevisiae deletion strains, locus YNL183C, strain NPR1, stronger effect = lower value 0.908 | S. cerevisiae deletion strains, locus YNL197C, strain WHI3, stronger effect = lower value 0.989 | S. cerevisiae deletion strains, locus YNL209W, strain ssb2, stronger effect = lower value 0.976 | S. cerevisiae deletion strains, locus YNL224C, strain SQS1, stronger effect = lower value 1 | S. cerevisiae deletion strains, locus YNL233W, strain BNI4, stronger effect = lower value 1.03 | S. cerevisiae deletion strains, locus YNL271C, strain bni1, stronger effect = lower value 0.967 | S. cerevisiae deletion strains, locus YNL307C, strain MCK1, stronger effect = lower value 0.983 | S. cerevisiae deletion strains, locus YNL322C, strain KRE1 (second series), stronger effect = lower value 0.943 | S. cerevisiae deletion strains, locus YNR049C, strain mso1, stronger effect = lower value 0.959 | S. cerevisiae deletion strains, locus YNR052C, strain pop2, stronger effect = lower value 0.985 | S. cerevisiae deletion strains, locus YOL006C, strain TOP1, stronger effect = lower value 1.11 | S. cerevisiae deletion strains, locus YOL012C, strain htz1 1.27 | S. cerevisiae deletion strains, locus YOL147C, strain pex11, stronger effect = lower value 0.99 | S. cerevisiae deletion strains, locus YOR001W, strain rrp6, stronger effect = lower value 1.03 | S. cerevisiae deletion strains, locus YOR061W, strain CKA2, stronger effect = lower value 0.969 | S. cerevisiae deletion strains, locus YOR069W, strain VPS5, stronger effect = lower value 0.975 | S. cerevisiae deletion strains, locus YOR070C, strain gyp1, stronger effect = lower value 0.984 | S. cerevisiae deletion strains, locus YOR080W, strain dia2, stronger effect = lower value 0.963 | S. cerevisiae deletion strains, locus YOR083W, strain WHI5 (second series), stronger effect = lower value 0.99 | S. cerevisiae deletion strains, locus YOR083W, strain WHI5, stronger effect = lower value 0.94 | S. cerevisiae deletion strains, locus YOR106W, strain vam3, stronger effect = lower value 0.918 | S. cerevisiae deletion strains, locus YOR136W, strain idh2, stronger effect = lower value 0.987 | S. cerevisiae deletion strains, locus YOR144C, strain elg1, stronger effect = lower value 0.987 | S. cerevisiae deletion strains, locus YOR184W, strain ser1, stronger effect = lower value 0.976 | S. cerevisiae deletion strains, locus YOR265W, strain rbl2, stronger effect = lower value 0.969 | S. cerevisiae deletion strains, locus YOR270C, strain vph1, stronger effect = lower value 0.986 | S. cerevisiae deletion strains, locus YOR290C, strain snf2, stronger effect = lower value 0.935 | S. cerevisiae deletion strains, locus YOR316C, strain cot1, stronger effect = lower value 0.976 | S. cerevisiae deletion strains, locus YPL051W, strain arl3, stronger effect = lower value 0.997 | S. cerevisiae deletion strains, locus YPL055C, strain LGE1, stronger effect = lower value 0.992 | S. cerevisiae deletion strains, locus YPL078C, strain atp4, stronger effect = lower value 0.952 | S. cerevisiae deletion strains, locus YPL106C, strain sse1, stronger effect = lower value 0.899 | S. cerevisiae deletion strains, locus YPL240C, strain hsp82, stronger effect = lower value 0.988 | S. cerevisiae deletion strains, locus YPL241C, strain CIN2, stronger effect = lower value 0.997 | S. cerevisiae deletion strains, locus YPL256C, strain CLN2, stronger effect = lower value 0.857 | S. cerevisiae deletion strains, locus YPR119W, strain clb2, stronger effect = lower value 0.985 | S. cerevisiae deletion strains, locus YPR141C, strain kar3, stronger effect = lower value 0.99 | S. cerevisiae deletion strains, locus YPR163C, strain tif3, stronger effect = lower value 0.984 | S. cerevisiae deletion strains, locus YPR167C, strain met16, stronger effect = lower value 0.994 | S. cerevisiae deletion strains, strain wtn01, stronger effect = lower value 0.993 | S. cerevisiae strains, strain wild type, stronger effect = lower value 0.984
